Measured values from PubChem BioAssay (Tox21).
Unmarked numbers belong to inactive results. Inconclusive results are not listed. Where a call stands in place of a potency, no number is given. Activity calls are given as the source filed them. Unless noted, the call rests on the fitted dose curve; in most records, active means well fitted curve in the direction sought with a large enough effect in the repeat runs; inconclusive means weak or mixed curves; inactive means no such curve, though single readings can be large; an effect the other way counts as inactive or inconclusive.

Assays:
[1] = molecular target: Acetylcholinesterase (Homo sapiens) (UniProt P22303); assay: Acetylcholinesterase (AChE) small molecule antagonists: enzyme-based qHTS assay (AID 1347397; calls by dose curve; further: nearly all actives have a fitted effect of over 55% in size); settings: Potency: AChE enzyme activity inhibition; outcome: AChE enzyme activity inhibition; series mostly up to 115 µM
Method in brief: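 Human recombinant acetylcholinesterase; substrate acetylthiocholine; thiocholine quantified with DTNB (colorimetric). Compound preincubation 30 min RT; reaction 10 min RT.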

[2] = molecular target: Acetylcholinesterase (Homo sapiens) (UniProt P22303); assay: Acetylcholinesterase (AChE) small molecule antagonists: fluorescence cell-based qHTS assay (AID 1347398; calls by dose curve; further: nearly all actives have a fitted effect of over 50% in size); settings: SH-SY5Y cells; Potency: AChE activity; outcome: AChE activity; series mostly up to 115 µM
Method in brief: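 Thiocholine generated from acetylthiocholine by SH-SY5Y cell AChE is detected with Thiolite Green (Ex/Em 490/520 nm) after 40 min at room temperature, following 30 min compound pretreatment at 37 C.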

[3] = molecular target: Acetylcholinesterase (Homo sapiens) (UniProt P22303); assay: Acetylcholinesterase (AChE) small molecule antagonists: enzyme-based qHTS assay with human liver microsomes (AID 1347399; calls by dose curve; further: nearly all actives have a fitted effect of over 60% in size); settings: Potency: qHTS inhibition; outcome: qHTS inhibition; series mostly up to 115 µM
Method in brief: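 Recombinant human AChE (50 mU/mL in the enzyme mix) and human liver microsomes (0.25 mg/mL final) were preincubated with compound and NADPH (0.25 mg/mL final) for 30 min at 37 C. Acetylthiocholine/DTNB was then added; thiocholine was read colorimetrically after 10 min at room temperature.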

[4] = molecular target: Cytochrome P450 2C9 (Homo sapiens) (UniProt P11712); assay: Cytochrome P450 Family 2 Subfamily C Member 9 (CYP2C9) small molecule antagonists: luciferase reporter qHTS assay (AID 1671198); settings: P450-Glo CYP2C9 enzyme assay, luciferin luminescence; series mostly up to 115 µM; further: nearly all actives have a fitted effect of over 50% in size; further: potency means the concentration at half of the fitted maximal effect
Method in brief: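 CYP2C9 activity was measured with a P450-Glo proluciferin substrate. Enzyme–substrate mix was held with compound for 10 min at room temperature, then NADPH regeneration solution was added for 1 h at 37C. Luciferin product was read as luminescence.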

[5] = molecular target: Voltage-gated inwardly rectifying potassium channel KCNH2 (Homo sapiens) (UniProt Q12809); assay: Human Ether-a-go-go-Related Gene (hERG) channel small molecule antagonists: fluorescence cell-based qHTS assay (AID 1671200); settings: hERG-U2OS cells, FluxOR thallium flux fluorescence; series mostly up to 76.8 µM;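 further: hERG-expressing U2OS cells given a thallium stimulus after FluxOR II dye loading; nearly all actives have a fitted effect of over 50% in size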
Method in brief: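 hERG-U2OS cells plated overnight at 37 C, loaded with FluxOR II dye 1 h at RT in dark; after 10 min, thallium stimulus added. Fluorescence (480/540 nm) read kinetically for 2 min at 1 s intervals.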

[6] = molecular target: Cytochrome P450 3A4 (Homo sapiens) (UniProt P08684); assay: Cytochrome P450 Family 3 Subfamily A Member 4 (CYP3A4) small molecule antagonists: luciferase reporter qHTS assay (AID 1671201); settings: P450-Glo CYP3A4 enzyme, luciferin luminescence, 1 h; series mostly up to 115 µM; further: nearly all actives have a fitted effect of over 50% in size; further: potency means the concentration at half of the fitted maximal effect
Method in brief: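 P450-Glo CYP3A4 luminescent assay: compounds preincubated 10 min at room temperature with enzyme and proluciferin substrate, NADPH regeneration added, 1 h room-temperature reaction, stopped with luciferin detection reagent; luminescence read after 20 min. Ketoconazole positive control.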

[7] = molecular target: Cytochrome P450 1A2 (Homo sapiens) (UniProt P05177); assay: Cytochrome P450 Family 1 Subfamily A Member 2 (CYP1A2) small molecule antagonists: luciferase reporter qHTS assay (AID 1671199); settings: P450-Glo CYP1A2 enzyme, luciferin luminescence, 1 h; series mostly up to 115 µM; further: nearly all actives have a fitted effect of over 50% in size; further: potency means the concentration at half of the fitted maximal effect
Method in brief: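 Inhibition of CYP1A2 conversion of proluciferin to luciferin, detected by luminescence. Reaction run 1 h at room temperature with NADPH regeneration after brief compound preincubation.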

[8] = molecular target: Cytochrome P450 2C19 (Homo sapiens) (UniProt P33261); assay: Cytochrome P450 Family 2 Subfamily C Member 19 (CYP2C19) small molecule antagonists: luciferase reporter qHTS assay (AID 1671197); settings: P450-Glo CYP2C19 enzyme, luciferin luminescence, 1 h; series mostly up to 115 µM; further: nearly all actives have a fitted effect of over 65% in size; further: potency means the concentration at half of the fitted maximal effect
Method in brief: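 P450-Glo CYP2C19 screening system; proluciferin substrate; DMSO compound stocks; 10 min RT preincubation; NADPH regeneration, 1 h at 37C; luciferin detection reagent, 20 min RT; luminescence as RLU.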

[9] = molecular target: Cytochrome P450 2D6 (Homo sapiens) (UniProt P10635); assay: Cytochrome P450 Family 2 Subfamily D Member 6 (CYP2D6) small molecule antagonists: luciferase reporter qHTS assay (AID 1671196); settings: P450-Glo CYP2D6 enzyme assay, luciferin luminescence, 1 h; series mostly up to 115 µM
Method in brief: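 P450-Glo format: CYP2D6 converts a proluciferin substrate to luciferin in an NADPH-driven reaction lasting 1 h at room temperature. Light output, proportional to CYP2D6 activity, reflects interference by test chemicals.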

Cytochrome P450 2C19 (Homo sapiens), sequence (P33261 whole entry, looked up): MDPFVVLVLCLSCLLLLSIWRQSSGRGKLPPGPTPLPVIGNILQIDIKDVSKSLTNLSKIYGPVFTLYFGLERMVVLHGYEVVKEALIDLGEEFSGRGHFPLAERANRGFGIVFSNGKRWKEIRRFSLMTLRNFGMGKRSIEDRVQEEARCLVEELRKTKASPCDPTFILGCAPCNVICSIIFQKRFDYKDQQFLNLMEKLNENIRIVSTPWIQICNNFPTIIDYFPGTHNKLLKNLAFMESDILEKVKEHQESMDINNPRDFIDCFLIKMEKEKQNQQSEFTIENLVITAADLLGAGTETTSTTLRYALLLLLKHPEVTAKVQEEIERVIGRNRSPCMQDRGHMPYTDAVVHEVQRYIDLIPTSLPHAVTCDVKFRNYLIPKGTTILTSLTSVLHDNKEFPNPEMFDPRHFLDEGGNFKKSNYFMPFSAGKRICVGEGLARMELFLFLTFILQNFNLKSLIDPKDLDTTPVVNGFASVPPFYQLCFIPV
Cytochrome P450 3A4 (Homo sapiens), sequence (P08684 whole entry, looked up): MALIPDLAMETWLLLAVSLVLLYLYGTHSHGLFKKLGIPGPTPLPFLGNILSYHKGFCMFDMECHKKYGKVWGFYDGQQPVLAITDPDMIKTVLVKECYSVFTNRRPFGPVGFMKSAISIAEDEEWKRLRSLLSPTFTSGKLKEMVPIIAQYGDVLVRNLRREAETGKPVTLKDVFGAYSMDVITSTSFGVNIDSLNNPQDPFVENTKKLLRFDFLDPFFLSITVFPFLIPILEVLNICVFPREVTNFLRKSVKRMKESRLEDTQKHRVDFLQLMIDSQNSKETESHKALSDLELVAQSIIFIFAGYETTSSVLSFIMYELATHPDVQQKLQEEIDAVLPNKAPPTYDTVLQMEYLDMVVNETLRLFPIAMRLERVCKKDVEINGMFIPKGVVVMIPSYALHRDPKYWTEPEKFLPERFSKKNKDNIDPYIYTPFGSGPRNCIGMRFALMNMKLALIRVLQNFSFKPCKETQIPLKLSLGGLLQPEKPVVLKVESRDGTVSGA
Voltage-gated inwardly rectifying potassium channel KCNH2 (Homo sapiens), sequence (Q12809 whole entry, looked up): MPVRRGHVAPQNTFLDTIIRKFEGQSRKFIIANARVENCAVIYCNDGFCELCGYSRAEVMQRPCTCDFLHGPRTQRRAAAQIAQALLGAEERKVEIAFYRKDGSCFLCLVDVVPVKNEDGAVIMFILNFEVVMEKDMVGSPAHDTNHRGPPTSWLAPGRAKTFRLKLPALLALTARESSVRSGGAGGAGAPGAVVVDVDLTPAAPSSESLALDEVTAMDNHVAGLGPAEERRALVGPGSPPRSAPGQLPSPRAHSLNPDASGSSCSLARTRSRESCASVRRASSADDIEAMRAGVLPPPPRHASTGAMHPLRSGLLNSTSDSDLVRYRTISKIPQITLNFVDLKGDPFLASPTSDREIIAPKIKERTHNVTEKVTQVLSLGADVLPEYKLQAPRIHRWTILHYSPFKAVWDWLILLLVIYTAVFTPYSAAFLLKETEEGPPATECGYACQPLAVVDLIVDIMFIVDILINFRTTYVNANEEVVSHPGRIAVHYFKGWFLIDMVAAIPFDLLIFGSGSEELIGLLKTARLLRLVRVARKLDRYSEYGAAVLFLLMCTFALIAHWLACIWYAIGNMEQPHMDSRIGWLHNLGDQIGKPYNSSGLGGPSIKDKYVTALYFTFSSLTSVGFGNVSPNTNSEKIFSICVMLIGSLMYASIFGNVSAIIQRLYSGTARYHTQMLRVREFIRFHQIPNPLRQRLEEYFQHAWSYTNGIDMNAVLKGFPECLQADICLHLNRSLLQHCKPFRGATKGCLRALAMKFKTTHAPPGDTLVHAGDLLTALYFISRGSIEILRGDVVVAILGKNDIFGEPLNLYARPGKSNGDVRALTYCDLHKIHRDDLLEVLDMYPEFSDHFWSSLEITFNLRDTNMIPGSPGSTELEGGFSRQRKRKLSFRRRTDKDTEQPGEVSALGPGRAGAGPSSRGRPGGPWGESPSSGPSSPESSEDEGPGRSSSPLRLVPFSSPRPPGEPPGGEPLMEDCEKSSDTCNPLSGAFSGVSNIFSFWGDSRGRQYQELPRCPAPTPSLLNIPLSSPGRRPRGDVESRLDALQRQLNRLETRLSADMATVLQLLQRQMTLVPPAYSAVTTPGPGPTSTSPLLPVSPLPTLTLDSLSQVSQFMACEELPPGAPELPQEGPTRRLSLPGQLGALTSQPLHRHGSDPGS
Acetylcholinesterase (Homo sapiens), sequence (P22303 whole entry, looked up): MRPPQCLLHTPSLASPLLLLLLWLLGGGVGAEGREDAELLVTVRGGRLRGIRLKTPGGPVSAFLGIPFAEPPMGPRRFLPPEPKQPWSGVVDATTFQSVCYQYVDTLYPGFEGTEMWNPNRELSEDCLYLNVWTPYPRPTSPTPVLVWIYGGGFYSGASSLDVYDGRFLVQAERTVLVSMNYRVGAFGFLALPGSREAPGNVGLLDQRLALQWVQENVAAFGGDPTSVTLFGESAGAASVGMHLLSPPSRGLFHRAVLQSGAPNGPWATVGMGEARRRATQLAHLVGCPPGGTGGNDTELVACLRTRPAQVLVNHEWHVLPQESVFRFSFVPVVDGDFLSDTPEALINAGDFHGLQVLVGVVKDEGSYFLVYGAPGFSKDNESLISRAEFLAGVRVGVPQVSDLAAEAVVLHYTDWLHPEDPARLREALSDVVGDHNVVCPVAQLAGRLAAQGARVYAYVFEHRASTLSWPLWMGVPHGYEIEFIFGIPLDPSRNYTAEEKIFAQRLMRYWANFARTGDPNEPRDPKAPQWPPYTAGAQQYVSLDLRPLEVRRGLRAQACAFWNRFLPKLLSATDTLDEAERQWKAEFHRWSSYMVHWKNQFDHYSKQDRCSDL
Cytochrome P450 2C9 (Homo sapiens), sequence (P11712 whole entry, looked up): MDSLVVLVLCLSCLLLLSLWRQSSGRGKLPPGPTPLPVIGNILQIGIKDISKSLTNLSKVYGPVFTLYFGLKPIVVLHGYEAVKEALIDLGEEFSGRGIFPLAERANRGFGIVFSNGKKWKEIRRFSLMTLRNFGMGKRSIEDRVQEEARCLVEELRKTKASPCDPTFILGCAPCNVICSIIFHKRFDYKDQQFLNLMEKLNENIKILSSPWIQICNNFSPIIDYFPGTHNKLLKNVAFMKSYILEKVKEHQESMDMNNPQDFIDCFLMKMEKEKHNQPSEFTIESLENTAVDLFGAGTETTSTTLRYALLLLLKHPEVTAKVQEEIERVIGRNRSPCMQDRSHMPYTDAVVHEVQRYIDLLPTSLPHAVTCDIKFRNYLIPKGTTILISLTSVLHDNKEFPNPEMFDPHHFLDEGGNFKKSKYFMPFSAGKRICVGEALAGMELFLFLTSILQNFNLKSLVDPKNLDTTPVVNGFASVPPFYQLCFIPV
Cytochrome P450 1A2 (Homo sapiens), sequence (P05177 whole entry, looked up): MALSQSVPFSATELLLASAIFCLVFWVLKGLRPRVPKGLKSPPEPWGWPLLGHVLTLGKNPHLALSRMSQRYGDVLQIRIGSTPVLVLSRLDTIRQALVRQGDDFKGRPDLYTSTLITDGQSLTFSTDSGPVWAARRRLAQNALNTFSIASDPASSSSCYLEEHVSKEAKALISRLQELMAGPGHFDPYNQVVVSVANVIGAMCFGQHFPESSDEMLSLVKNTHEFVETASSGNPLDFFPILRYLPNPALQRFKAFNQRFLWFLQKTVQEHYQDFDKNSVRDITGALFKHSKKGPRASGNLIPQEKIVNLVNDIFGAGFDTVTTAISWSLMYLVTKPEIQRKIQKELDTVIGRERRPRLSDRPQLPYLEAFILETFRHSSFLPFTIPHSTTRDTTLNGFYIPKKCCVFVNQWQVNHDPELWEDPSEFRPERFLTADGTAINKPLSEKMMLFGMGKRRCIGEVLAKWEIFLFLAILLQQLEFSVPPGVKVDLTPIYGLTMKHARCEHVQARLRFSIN
Cytochrome P450 2D6 (Homo sapiens), sequence (P10635 whole entry, looked up): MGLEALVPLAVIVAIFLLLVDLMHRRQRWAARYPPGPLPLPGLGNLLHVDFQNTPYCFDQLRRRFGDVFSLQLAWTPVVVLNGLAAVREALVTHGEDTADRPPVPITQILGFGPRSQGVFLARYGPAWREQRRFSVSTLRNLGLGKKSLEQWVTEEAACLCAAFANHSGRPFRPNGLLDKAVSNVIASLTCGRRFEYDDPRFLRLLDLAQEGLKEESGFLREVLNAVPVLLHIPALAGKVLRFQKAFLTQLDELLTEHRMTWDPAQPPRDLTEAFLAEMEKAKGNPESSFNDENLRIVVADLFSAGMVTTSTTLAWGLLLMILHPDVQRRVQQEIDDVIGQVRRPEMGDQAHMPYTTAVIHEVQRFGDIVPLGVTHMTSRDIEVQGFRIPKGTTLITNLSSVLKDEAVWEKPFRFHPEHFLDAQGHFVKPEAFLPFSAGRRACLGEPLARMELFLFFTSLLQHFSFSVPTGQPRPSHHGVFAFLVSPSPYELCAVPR

Row | Structure (SMILES) | Potency [1] | Potency [2] | Potency [3] | Potency [4] | Potency [5] | Potency [6] | Potency [7] | Potency [8] | Potency [9]
1 | O=c1[nH]c2ccccc2o1 | inactive | inactive | inactive | inactive | inactive | inactive | – | – | –
2 | NNCc1ccccc1 | inactive | inactive | inactive | 45.6 µM (active) | – | 32.3 µM (active) | 12.9 µM (active) | – | –
3 | CC1=C2[C@H]3OC(=O)[C@@H](C)[C@@H]3CC[C@@]2(C)C=CC1=O | inactive | inactive | inactive | – | inactive | – | inactive | – | –
4 | O=S1(=O)OCCO1 | inactive | inactive | inactive | inactive | inactive | inactive | – | – | –
5 | CS(=O)(=O)Cl | inactive | inactive | inactive | inactive | inactive | inactive | – | inactive | –
6 | Oc1ccc(Cc2ccc(O)cc2)cc1 | inactive | inactive | inactive | inactive | inactive | inactive | – | inactive | –
7 | CCN[C@@H](C)Cc1cccc(C(F)(F)F)c1 | inactive | inactive | inactive | inactive | inactive | inactive | – | – | –
8 | c1cncc([C@@H]2CCCCN2)c1 | inactive | inactive | inactive | – | inactive | – | – | 39.9 µM (active) | –
9 | O=C(Cl)C(Cl)(Cl)Cl | inactive | inactive | inactive | inactive | inactive | inactive | inactive | – | –
10 | CCN1CCCC1CNC(=O)C(O)(c1ccccc1)c1ccccc1 (stereo not given) | inactive | inactive | inactive | inactive | – | 4.9 µM (active) | inactive | inactive | –
11 | NNC(N)=O | inactive | inactive | inactive | – | inactive | inactive | 36.5 µM (active) | inactive | –
12 | C#CC(C)(C)O | inactive | inactive | inactive | inactive | inactive | inactive | – | inactive | –
13 | CN1COCN(Cc2cnc(Cl)s2)/C1=N\[N+](=O)[O-] | inactive | inactive | inactive | – | inactive | inactive | – | inactive | –
14 | CC(C)N(Cc1ccccc1)C(=O)C(C)(C)C | inactive | inactive | inactive | 35.6 µM (active) | inactive | inactive | – | 20 µM (active) | –
15 | COC(=O)c1ccc(CBr)cc1 | inactive | inactive | inactive | – | inactive | – | 36 µM (active) | – | –
16 | C=C1CC[C@@]2(O)[C@H]3Cc4ccc(O)c5c4[C@@]2(CCN3CC2CC2)[C@H]1O5 | inactive | inactive | inactive | inactive | inactive | inactive | inactive | – | –

Row | Structure (SMILES) | Potency [1] | Potency [2] | Potency [3] | Potency [4] | Potency [5] | Potency [6] | Potency [7] | Potency [8] | Potency [9]
17 | O=P(O)(O)CN(CP(=O)(O)O)CP(=O)(O)O | inactive | inactive | inactive | inactive | inactive | inactive | inactive | inactive | –
18 | CN(CCO)CCO | inactive | inactive | inactive | inactive | inactive | inactive | – | inactive | –
19 | C=C1C[C@@H]2[C@H](CC[C@]3(C)C(=O)CC[C@@H]23)[C@@]2(C)C=CC(=O)C=C12 | inactive | inactive | inactive | – | inactive | inactive | inactive | 4.36 µM (active) | –
20 | O=C(O)C(Cl)Br (stereo not given) | inactive | inactive | inactive | inactive | inactive | inactive | – | inactive | –
21 | CCN(CCO)CCn1c(Cc2ccccc2)nc2c1c(=O)n(C)c(=O)n2C | inactive | inactive | inactive | inactive | inactive | inactive | inactive | – | –
22 | NC1(c2ccccc2)CCCCC1 | inactive | inactive | inactive | inactive | inactive | inactive | inactive | – | –
23 | Cl/C=C/CCl | inactive | inactive | inactive | inactive | inactive | inactive | – | inactive | –
24 | CCCCCCCCSC(=O)Oc1cc(Cl)nnc1-c1ccccc1 | inactive | inactive | inactive | 35.6 µM (active) | inactive | inactive | – | – | –
25 | C1CN2CCC1CC2 | inactive | inactive | inactive | inactive | inactive | inactive | inactive | – | –
26 | COC[C@@H](NC(C)=O)C(=O)NCc1ccccc1 | inactive | inactive | inactive | inactive | – | inactive | – | inactive | –
27 | CCOC(=O)Nc1cccc(OC(=O)Nc2ccccc2)c1 | inactive | inactive | inactive | – | inactive | – | 12.6 µM (active) | 20 µM (active) | –
28 | CC(C)[N+](C)(CCC(C(N)=O)(c1ccccc1)c1ccccc1)C(C)C | inactive | inactive | inactive | 38.9 µM (active) | inactive | – | – | inactive | –
29 | O=c1[nH]c2ccccc2n1C1CCNCC1 | inactive | inactive | inactive | – | inactive | inactive | – | – | –
30 | CC[C@@H](CO)NC(=O)[C@@H]1C=C2c3cccc4[nH]cc(c34)C[C@H]2N(C)C1 | – | – | inactive | – | inactive | inactive | – | – | –
31 | CCc1cc(OC)c(C[C@H](C)N)cc1OC | – | – | – | inactive | inactive | – | 20.9 µM (active) | inactive | 4.16 µM (active)
